In PubChem BioAssay:

Assay: modulators of CIT2-GFP expression in yeast, confirmation, S. cerevisiae, GFP fusion, cherry picks, mother/daughter gates (AID 2274)
Settings: S. cerevisiae CIT2-GFP strain, flow cytometry, 3 h; measured here: daughter cell gate; at 10 µM; stronger effect = higher value

Compound | GFP response, % of DMSO [%]
COC(=O)c1ccccc1Sc1ncnc2onc(C)c12 | 106
CC(C)(C)C(=O)C(Cl)C(=O)Nc1ccccc1 (stereo not given) | 106
O=[N+]([O-])c1ccc(S(=O)(=O)c2cccc(C(F)(F)F)c2)nc1 | 149
Cc1cccn2c(=O)c(/C=C(\C#N)C(=O)NC3CCS(=O)(=O)C3)c(N3CC(C)OC(C)C3)nc12 (stereo not given) | 103
CCc1nnc(NC(=O)c2ccc(S(=O)(=O)N(CCOC)CCOC)cc2)o1 | 101
Cc1ccc(N(C(=O)CCCC(=O)Nc2ccccn2)C(C(=O)NC2CCCC2)c2ccc(O)cc2)cc1C (stereo not given) | 108
COc1ccc(OC)c(C2C(C(=O)Nc3nc4ccccc4s3)=C(C)NC3=C2C(=O)CCC3)c1 (stereo not given) | 85
O=[N+]([O-])c1ccc(-c2cn3nc(-c4ccccc4)c(-c4ccccc4)nc3n2)cc1 | 106
COc1ccccc1OC(C)C(=O)Nc1ccccc1C(=O)NCC1CCCO1 (stereo not given) | 98.3
COc1ccc(NS(=O)(=O)c2cccc3ccccc23)cc1 | 99.1
O=C(c1ccc2ccccc2c1)N1CCN(c2ccc(O)cc2)CC1 | 103
O=C1c2ccsc2SCCN1Cc1cccc(Cl)c1 | 99.1
CCCOc1ccc(C(=O)NNC(=S)NC(=O)CC)cc1 | 121
Cc1cccc(N2C(=O)c3cccc4c(N(C)CCO)ccc(c34)C2=O)c1 | 105
Cc1ccc(-n2ncc(C#N)c2/N=C/N(C)C)cc1 | 92
C=CCOc1ccccc1C(=O)/C=C1/C(=O)Nc2ccccc21 | 95.6
O=c1cnnc(SCc2ccc([N+](=O)[O-])cc2)[nH]1 | 99.1
Cc1ccc(S(=O)(=O)N2CCCC2C(=O)Oc2ccccc2)cc1 (stereo not given) | 97.2
COCCNc1c(-c2ccc(O)cc2)nc2ccc(Cl)cn12 | 99.1
O=C(Nc1nc(-c2ccc(F)cc2)cs1)c1cnccn1 | 98.3

Compound | GFP response, % of DMSO [%]
CS(=O)(=O)N1N=C(c2ccc3nccnc3c2)CC1c1ccccc1 (stereo not given) | 103
O=C(NCCCSc1ccccc1)c1cc(Cl)ccc1O | 96.4
COc1ccc(N2C(=O)CC(Sc3ncn[nH]3)C2=O)c(OC)c1 (stereo not given) | 115
CN1CCSc2ccc(C(=O)Nc3cccc(F)c3)cc21 | 89
CCN(CC)CCCN(C(=O)c1ccc(Br)cc1)c1nc(-c2ccc(OC)cc2)cs1 | 95.8
O=C(Nc1nccs1)C1CCCN1S(=O)(=O)c1ccc(F)cc1 (stereo not given) | 103
O=C(c1ccccc1)c1ccccc1N1C(=O)C=CC1=O | 95.2
COc1ccc(N2CCN(C(=O)C3CCCN(S(=O)(=O)c4ccc(C)cc4)C3)CC2)cc1 (stereo not given) | 97.4
Cc1cc(NCCCN2CCOCC2)n2nc(C)c(-c3ccc(F)cc3)c2n1 | 95.8
CCC(C)(C)n1nnnc1C(c1ccc(O)c(OC)c1)N1CCc2ccccc2C1 (stereo not given) | 108
COc1ccc(-c2csc(Nc3ncccc3C)n2)cc1 | 105
O=S(=O)(Nc1ccc(Br)cc1)c1cccc2nonc12 | 98.3
O=C(CSc1nnc(C2COc3ccccc3O2)o1)N1CCCC1 (stereo not given) | 111
CCc1noc(C)c1C(=O)Nc1nc2ccc(OC)cc2s1 | 92.3
CCc1ccc(C(=O)/C=C/c2ccc([N+](=O)[O-])o2)cc1 | 156
CSc1ccc(-c2cc(=O)c3ccccc3o2)cc1 | 81.6
COc1ccccc1C(=O)N1CCN(c2cccc(C(F)(F)F)c2)CC1 | 100
COc1cc(/C=C2\N=C(c3ccccc3)OC2=O)ccc1OCc1c(C)no[n+]1[O-] | 100
CC(C)C(=O)Nc1ccc(NC(=O)c2cc3ccccc3o2)cc1 | 97.6
CCOC(=O)Cc1csc(NC(=O)CSc2nnc(-c3ccc(C)cc3)o2)n1 | 98.3

Same assay, conditions: S. cerevisiae CIT2-GFP strain, flow cytometry, 3 h; measured here: mother cell gate; at 10 µM; stronger effect = higher value

Compound | GFP response, % of DMSO [%]
COC(=O)c1ccccc1Sc1ncnc2onc(C)c12 | 107
CC(C)(C)C(=O)C(Cl)C(=O)Nc1ccccc1 (stereo not given) | 115
O=[N+]([O-])c1ccc(S(=O)(=O)c2cccc(C(F)(F)F)c2)nc1 | 110
Cc1cccn2c(=O)c(/C=C(\C#N)C(=O)NC3CCS(=O)(=O)C3)c(N3CC(C)OC(C)C3)nc12 (stereo not given) | 99.7
CCc1nnc(NC(=O)c2ccc(S(=O)(=O)N(CCOC)CCOC)cc2)o1 | 101
Cc1ccc(N(C(=O)CCCC(=O)Nc2ccccn2)C(C(=O)NC2CCCC2)c2ccc(O)cc2)cc1C (stereo not given) | 112
COc1ccc(OC)c(C2C(C(=O)Nc3nc4ccccc4s3)=C(C)NC3=C2C(=O)CCC3)c1 (stereo not given) | 83.7
O=[N+]([O-])c1ccc(-c2cn3nc(-c4ccccc4)c(-c4ccccc4)nc3n2)cc1 | 108
COc1ccccc1OC(C)C(=O)Nc1ccccc1C(=O)NCC1CCCO1 (stereo not given) | 96.8
COc1ccc(NS(=O)(=O)c2cccc3ccccc23)cc1 | 98.5
O=C(c1ccc2ccccc2c1)N1CCN(c2ccc(O)cc2)CC1 | 104
O=C1c2ccsc2SCCN1Cc1cccc(Cl)c1 | 101
CCCOc1ccc(C(=O)NNC(=S)NC(=O)CC)cc1 | 117
Cc1cccc(N2C(=O)c3cccc4c(N(C)CCO)ccc(c34)C2=O)c1 | 104
Cc1ccc(-n2ncc(C#N)c2/N=C/N(C)C)cc1 | 79.7
C=CCOc1ccccc1C(=O)/C=C1/C(=O)Nc2ccccc21 | 88.2
O=c1cnnc(SCc2ccc([N+](=O)[O-])cc2)[nH]1 | 98.5
Cc1ccc(S(=O)(=O)N2CCCC2C(=O)Oc2ccccc2)cc1 (stereo not given) | 97.3
COCCNc1c(-c2ccc(O)cc2)nc2ccc(Cl)cn12 | 97.3
O=C(Nc1nc(-c2ccc(F)cc2)cs1)c1cnccn1 | 104

Compound | GFP response, % of DMSO [%]
CS(=O)(=O)N1N=C(c2ccc3nccnc3c2)CC1c1ccccc1 (stereo not given) | 102
O=C(NCCCSc1ccccc1)c1cc(Cl)ccc1O | 94.5
COc1ccc(N2C(=O)CC(Sc3ncn[nH]3)C2=O)c(OC)c1 (stereo not given) | 101
CN1CCSc2ccc(C(=O)Nc3cccc(F)c3)cc21 | 91
CCN(CC)CCCN(C(=O)c1ccc(Br)cc1)c1nc(-c2ccc(OC)cc2)cs1 | 98.2
O=C(Nc1nccs1)C1CCCN1S(=O)(=O)c1ccc(F)cc1 (stereo not given) | 114
O=C(c1ccccc1)c1ccccc1N1C(=O)C=CC1=O | 71.8
COc1ccc(N2CCN(C(=O)C3CCCN(S(=O)(=O)c4ccc(C)cc4)C3)CC2)cc1 (stereo not given) | 105
Cc1cc(NCCCN2CCOCC2)n2nc(C)c(-c3ccc(F)cc3)c2n1 | 99.3
CCC(C)(C)n1nnnc1C(c1ccc(O)c(OC)c1)N1CCc2ccccc2C1 (stereo not given) | 105
COc1ccc(-c2csc(Nc3ncccc3C)n2)cc1 | 99.7
O=S(=O)(Nc1ccc(Br)cc1)c1cccc2nonc12 | 95.6
O=C(CSc1nnc(C2COc3ccccc3O2)o1)N1CCCC1 (stereo not given) | 112
CCc1noc(C)c1C(=O)Nc1nc2ccc(OC)cc2s1 | 90.4
CCc1ccc(C(=O)/C=C/c2ccc([N+](=O)[O-])o2)cc1 | 148
CSc1ccc(-c2cc(=O)c3ccccc3o2)cc1 | 84.8
COc1ccccc1C(=O)N1CCN(c2cccc(C(F)(F)F)c2)CC1 | 100
COc1cc(/C=C2\N=C(c3ccccc3)OC2=O)ccc1OCc1c(C)no[n+]1[O-] | 96.8
CC(C)C(=O)Nc1ccc(NC(=O)c2cc3ccccc3o2)cc1 | 100
CCOC(=O)Cc1csc(NC(=O)CSc2nnc(-c3ccc(C)cc3)o2)n1 | 105
